Pf Dd2 growth: Plasmodium falciparum Dd2 growth inhibition; 120,000 tested, 4.3% active; Potency, µM (highest dose often 28.9 µM), usual class: inhibitors; P. falciparum Dd2 growth, SYBR Green, 72 h; AID 1347417; active means well fitted inhibition curve with a large enough effect; further: nearly all actives have a fitted effect of over 65% in size
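Infected erythrocytes (Dd2, 0.3% parasitemia, 2.5% hematocrit final) are added to compound in RPMI-1640/Albumax II medium, grown 72 h at 37C in low oxygen, then lysed with saponin/Triton-X containing SYBR Green and read by fluorescence.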
Each line names hits and unclear results; the compound was inactive in the other large screens. Shown is part of a subset that was picked to be rich in hits.

CCCNC(=O)N(C1CCOCC1)C1CCN(C(=O)c2ccc(OC)nc2)CC1	none
Cc1cc(C)n(CCC(=O)N2CCCC(Cc3nc(C4CCOCC4)no3)C2)n1 (centres undefined)	none
C=CCOC(=O)C1=C(C)N=C2SC=C(CC(=O)NC3CC3)N2C1c1cc(OC)cc(OC)c1 (centres undefined)	none
O=C(O)CCNc1c(-c2ccc(F)cc2)nc2cnccn12	none
Cc1ccc(-c2nccc3c(=O)cc(-c4cn[nH]c4)oc23)cc1	none
Cc1nn(C(C)C)c(C)c1CNC(=O)c1cn(CCC2CCCCN2)nn1 (centres undefined)	none
CCOc1ccc(CNCCCSc2nnnn2C)cc1OC	none
Cc1cc(N2CCCCC2)nc2ccc(NC(=O)CCC(=O)N3CCN(c4cccc(Cl)c4)CC3)cc12	Pf Dd2 growth 11µM
CSc1nc(NCCOC(C)=O)c(C#N)c(-c2ccc(C(C)(C)C)cc2)n1	Pf Dd2 growth 10µM
COc1cccc(NC(=O)c2cccc3c(=O)c4c([nH]c23)CCCC4)c1	Pf Dd2 growth 0.89µM
CO[C@H]1C(=O)N(C(C)C)[C@H]1C1CCN(S(C)(=O)=O)CC1	none
COC(=O)[C@@H]1Cc2c([nH]c3ccccc23)[C@H]2C[C@H](NCc3cccs3)C[C@@H](c3ccccc3)N21	Pf Dd2 growth 7.9µM
COc1ccc(CN2Cc3cc(NC(=O)c4ccc(F)cc4)ccc3OC(C)C2=O)c(OC)c1 (centres undefined)	none
CN1c2cc(C(=O)NCc3ccc(Cl)cc3)ccc2C(=O)N2CCCCC21 (centres undefined)	none
COCCc1nncn1C1CCN(C(=O)c2ccc(C)c(F)c2)CC1	none
COc1ccc(CNC(=O)C[C@@H]2C[C@@H](C(C)C)[C@H](CC#N)C=C2C)cc1	none
CN1CC(=O)N(c2ccccc2)Cc2c(NCc3ccc(F)cc3)ncnc21	none
CC1(c2cccnc2)N(Cc2ccccc2)C(=O)OC12CCN(C(=O)COc1ccccc1)CC2 (centres undefined)	Pf Dd2 growth 6.3µM
COc1ccc(CC(=O)N2CC[C@@H](CC(=O)O)[C@@H](CCN(CCN3CCOCC3)c3ccccc3)C2)cc1	none
COCc1nc(CCNC(=O)c2ccc(OC)nc2)no1	none
Cn1cc(C(=O)N2CCN(c3ccccc3)CC2)c(=O)c2cc(S(=O)(=O)N3CCCC3)ccc21	Pf Dd2 growth 1.58µM
CCC(NC(=O)C1CCN(C(=O)C2CCC2)CC1)c1nc(C)c(C)s1 (centres undefined)	none
COc1ccc(CCc2nc3nccc(-c4ccc(OC)c(OC)c4)n3n2)cc1	Pf Dd2 growth 13µM
CC(C)n1cc2cc(C(=O)NCCc3ccncc3)sc2c1	none
CC(C)Nc1ccnc(N2CCN(Cc3ccccc3F)C(CCO)C2)n1 (centres undefined)	none
CCOC(=O)Cn1cnc2onc(-c3ccc(F)cc3)c2c1=O	none
CCn1c(C)c(CN2CCc3nc(N4CCN(C)CC4)[nH]c(=O)c3CC2)c2ccccc21	none
Cc1ccc(S(=O)(=O)c2cn(Cc3ccccc3)c3cc(N4CCCCC4)c(F)cc3c2=O)cc1	none
COc1ccc(NC(=O)c2sc3nc4c(c(-c5ccc(OC)cc5)c3c2N)C(=O)CC(C)(C)C4)cc1	Pf Dd2 growth 1µM
Cc1cc(F)ccc1NC(=O)c1sc2nc(-c3cccs3)ccc2c1N	none
Cc1ccc(C(=O)N2CCCC3(C2)C(=NC2CCCCC2)NC(=O)N3c2cc(F)cc(F)c2)cc1 (centres undefined)	none
CCN(CC)C(=O)[C@@H](C)C1CC[C@@]2(C)Cc3sc(Nc4c(Cl)cccc4Cl)nc3[C@@H](C)[C@@H]2[C@H]1O (some centres undefined)	Pf Dd2 growth 12.6µM
COc1ncccc1CN1C[C@H]2[C@H](C1)[S+](=O)([O-])C(C)(C)C(=O)N2CC1CCOCC1	none
COc1cc(CNCCSc2nnnn2C)cc(Cl)c1OCc1ccccc1	none
CCOc1ccccc1C(=O)N1CCc2cn(C)c3cccc(c23)C1	none
Cc1cnc(-c2ccncc2)n1C1CCCN(C(=O)C2(c3ccccc3)CC2)C1 (centres undefined)	none
Cc1noc(-c2ccn3c(CNC(=O)c4ccc(F)cc4Cl)nnc3c2)n1	none
Cc1cccc(-c2nocc2CCC(=O)NCc2ccccc2F)c1	none
Cc1ccc(NC(=O)N2C[C@@H](F)C[C@H]2C(=O)N2CCc3ccccc3C2)cc1C	none
C[S+](=O)([O-])N1CCn2c(nnc2-c2ccccc2)C1	none
COCCNc1nc2c(S(=O)(=O)c3ccc(C)cc3)nnn2c2ccccc12	none
COCCNC(=O)C1CCCN1c1nc2ncccc2o1 (centres undefined)	none
O=S(=O)(Nc1nc2n(n1)C(c1ccc(F)cc1)C=C(c1ccccc1)N2)c1ccc(Cl)cc1 (centres undefined)	none
CCc1n[nH]c(CC2CCN(C(=O)c3ccccc3)CC2)n1	none
O=C1c2c(nc(CNc3nccs3)n2Cc2ccccc2)NCCN1Cc1ccccc1F	none
Cc1cnc(C(=O)NC2C[C@H]3CC[C@@H](C2)N3C(=O)c2cnc(C)cn2)cn1 (some centres undefined)	none
CC(C)CCN1CCC(N2CCN(S(=O)(=O)c3ccc(Cl)cc3)CC2)C1=O (centres undefined)	none
COc1cc(F)ccc1-c1cc(-c2c(C)noc2C)c2cncn2c1	Pf Dd2 growth 3.5µM
COc1ccc(CC(=O)Nc2ccc3ncnc(N4CCCC4)c3c2)c(Cl)c1	none
COc1cccc(CNC(=O)[C@@H]2C[C@@H](O)CN2C2CCN(C(=O)c3cccc4nccnc34)CC2)c1	none
COCCN1C(=O)c2ccccc2C(C(=O)NCc2ccc(F)cc2)C12CCCC2 (centres undefined)	none
O=C(c1ccc2cc[nH]c2c1)N1CCCC(Cc2noc(-c3cnccn3)n2)C1 (centres undefined)	none
Cn1cccc1CN1CC[C@@H]2CN(S(C)(=O)=O)[C@@H]2C1	none
Cc1cnc(CC2CCN(C(=O)Nc3ccccc3F)C2)n1C(C)C (centres undefined)	none
COCC1CN(C(=O)c2nccc3ccccc23)CC12CCNCC2 (centres undefined)	none
Clc1ccccc1CNc1nc2ccccc2c2nc(-c3ccccc3)nn12	none
COc1ccc(-n2ncc(C(=O)N3CCN(C(=O)c4ccco4)CC3)c2C2CCN(C(=O)OC(C)(C)C)CC2)cc1	none
COc1ccccc1-c1cc(C(=O)N(C)C)nn2cccc12	none
Cc1noc(C)c1S(=O)(=O)N1CCC(Cc2nc(-c3cccnc3)n[nH]2)C1 (centres undefined)	none
O=C(Nc1ccccc1)c1cccc2c(=O)c3c([nH]c12)CCCC3	Pf Dd2 growth 4.5µM
CC(C)N1C(=O)C2(CCCCC2)C1C(=O)N1CCCC1 (centres undefined)	none
COCc1nc(CCN)no1	none
COc1ccc(-n2c(-c3ccc(C)cc3)cc3c2CC(C)(C)CC3=O)c(OC)c1	Pf Dd2 growth 13µM
COC1C(=O)N(C2CCN(C(=O)c3cccnc3)CC2)C12CCOCC2 (centres undefined)	none
Cc1n[nH]c(C)c1CCc1nc2c3ccccc3nc(SCC(=O)Nc3ccc(F)cc3)n2n1	Pf Dd2 growth 8.9µM
O=C(C1COc2ccccc2O1)N(Cc1cccnc1)c1nc2c(Cl)cccc2s1 (centres undefined)	none
Cc1ccc(CN2COc3ccc4c(C)cc(=O)oc4c3C2)cc1	Pf Dd2 growth 4µM
Cc1nc2c(c(-c3ccc(O)cc3)n1)CN(C(=O)Cc1ccccn1)CCC2	none

Screens deposited in PubChem BioAssay by National Center for Advancing Translational Sciences (NCATS).
